Measured values from PubChem BioAssay.
The source made the active and inactive calls. Unless noted, the rule behind the calls is not given here.

Key:
[1] = compound effects on lung adenocarcinoma cell viability – A549, calcein-AM fluorescence, 48 h, basal, profiling panel (AID 1162); settings: higher = more signal; note: test concentration not given here
[2] = compound effects on differentiated 3T3-L1 adipocyte viability – cell-based, 3T3-L1 adipocytes, calcein-AM fluorescence, 48 h, basal, profiling panel (AID 1163); settings: 3T3-L1 adipocytes viability, higher = more signal; note: test concentration not given here
[3] = compound effects on hepatocellular carcinoma cell viability – HepG2, calcein-AM fluorescence, 48 h, basal, profiling panel (AID 1164); settings: higher = more signal; note: test concentration not given here
[4] = compound effects on multiple myeloma cell viability – MM1S, calcein-AM fluorescence, 48 h, basal, profiling panel (AID 1165); settings: higher = more signal;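 note: viability of MM1S multiple myeloma cells under basal unstimulated conditions; test concentration not given here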
[5] = calcein-AM signal in unstimulated myeloma cells – cell-based, calcein-AM fluorescence, 48 h, PK04 Diversity Set, profiling panel (AID 1166); settings: RPMI8226 myeloma viability, higher = more signal;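 note: cells grown under basal conditions without added stimulus; test concentration not given here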
[6] = JC-1 mitochondrial signal, unstimulated HepG2 cells – cell-based, JC-1 fluorescence, 24 h, 100 nL compound, profiling panel (AID 1167); settings: HepG2 mitochondrial potential, higher = more signal; note: test concentration not given here
[7] = JC-1 mitochondrial signal, unstimulated adipocytes – cell-based, JC-1 fluorescence, 3T3-L1 adipocytes, 24 h, 100 nL compound, profiling panel (AID 1168); settings: JC-1 mitochondrial fluorescence, higher = more signal, called active from +8 up or from −8 down; note: test concentration not given here
[8] = JC-1 mitochondrial signal, unstimulated myeloma cells – cell-based, JC-1 fluorescence, RPMI8226, 24 h, 100 nL compound, profiling panel (AID 1169); settings: JC-1 mitochondrial potential fluorescence, higher = more signal; note: test concentration not given here
[9] = JC-1 mitochondrial signal, unstimulated MM1S myeloma – cell-based, JC-1 fluorescence, 24 h, 100 nL compound, profiling panel (AID 1170); settings: MM1S mitochondrial potential, higher = more signal; note: test concentration not given here
[10] = resazurin metabolic signal in A549 cells – cell-based, resazurin fluorescence, 24 h, PK04 Diversity Set, profiling panel (AID 1171); settings: A549 viability, higher = more signal, called active from +8 up or from −8 down; note: test concentration not given here
[11] = resazurin metabolic signal in HepG2 cells – cell-based, resazurin fluorescence, 24 h, PK04 Diversity Set, profiling panel (AID 1172); settings: HepG2 viability, higher = more signal; note: test concentration not given here
[12] = budding yeast growth changes without added modifier – OD600, strain BY4716, 24 h, basal condition, primary screen (AID 1173); settings: S. cerevisiae BY4716 growth, OD600, 24 h; higher = more signal, called active from +8 up or from −8 down
[13] = viability profiling in MM1S myeloma cells – cell-based, resazurin fluorescence, basal, 24 h, PK04 Diversity Set, profiling panel (AID 1174); settings: higher = more signal, called active from +8 up or from −8 down; note: test concentration not given here
[14] = target: Dihydroorotate dehydrogenase (quinone), mitochondrial (Plasmodium falciparum (isolate 3D7)) (UniProt Q08210); experiment: inhibition of P. falciparum DHODH – biochemical, C-terminal His tag, absorbance 600 nm, primary screen (AID 1175); settings: PfDHODH enzyme, DCIP absorbance 600 nm; higher = more signal, called active from +8 up or from −8 down;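 note: recombinant parasite enzyme with a five histidine tag at its C terminus; test concentration not given here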
[15] = inhibition of PAO1 biofilm formation – strain PAO1, LB-PBS medium, absorbance 600 nm, primary screen (AID 1176); note: test concentration not given here; settings: P. aeruginosa PAO1 growth/biofilm, A600, 12 h; higher = more signal
[16] = growth modulation of vineyard yeast isolate – strain RM11-1a, OD600, basal, 24 h, primary screen (AID 1177);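 note: cultures grown under basal conditions with no added stressor; test concentration not given here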; settings: S. cerevisiae RM11-1a growth, OD600, 24 h; higher = more signal, called active from +8 up or from −8 down
[17] = growth of efflux-deficient E. coli DRC39 – strain DRC39, OD650, 24 h, E. coli filamentation inducers, primary screen (AID 1178);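 note: growth measured as culture turbidity by optical density at 650 nm; test concentration not given here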; settings: E. coli DRC39 acrAB, higher = more signal, called active from +8 up or from −8 down
[18] = growth of efflux-deficient E. coli DRC39 – strain DRC39, OD650, 48 h, E. coli filamentation inducers, primary screen (AID 1179);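 note: screen aims at cell division blockers that make cells filament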; settings: E. coli DRC39 delta-acrAB growth, higher = more signal, called active from +8 up or from −8 down
[19] = viability profiling in RPMI8226 myeloma cells – cell-based, resazurin fluorescence, basal, 24 h, PK04 Diversity Set, profiling panel (AID 1180); settings: higher = more signal;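 note: RPMI8826 multiple myeloma cell line at 5000 cells per well; test concentration not given here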
[20] = target: E3 ubiquitin-protein ligase XIAP (Homo sapiens) (UniProt P98170); experiment: small molecules binding XIAP protein – biophysical, small-molecule microarray, fluorescence 635 nm, primary screen (AID 1181); settings: higher = more signal;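 note: score merges 667 nm emission and signal to noise over triplicate slides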
E3 ubiquitin-protein ligase XIAP (Homo sapiens), sequence (P98170 whole entry, looked up): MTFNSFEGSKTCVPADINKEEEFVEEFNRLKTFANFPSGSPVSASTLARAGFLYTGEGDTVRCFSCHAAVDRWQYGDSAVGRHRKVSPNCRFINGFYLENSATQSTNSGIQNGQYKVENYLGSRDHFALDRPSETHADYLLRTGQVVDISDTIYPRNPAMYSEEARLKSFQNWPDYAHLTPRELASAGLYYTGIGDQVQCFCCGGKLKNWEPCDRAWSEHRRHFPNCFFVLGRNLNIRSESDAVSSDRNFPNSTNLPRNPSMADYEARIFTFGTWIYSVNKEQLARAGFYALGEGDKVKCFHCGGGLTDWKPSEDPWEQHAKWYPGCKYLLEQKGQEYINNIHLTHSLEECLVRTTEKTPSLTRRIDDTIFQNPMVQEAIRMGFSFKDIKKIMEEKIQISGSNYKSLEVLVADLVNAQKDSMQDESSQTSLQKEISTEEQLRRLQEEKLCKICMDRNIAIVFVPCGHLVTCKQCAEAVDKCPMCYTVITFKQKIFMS

Dihydroorotate dehydrogenase (quinone), mitochondrial (Plasmodium falciparum (isolate 3D7)), sequence (Q08210 whole entry, looked up): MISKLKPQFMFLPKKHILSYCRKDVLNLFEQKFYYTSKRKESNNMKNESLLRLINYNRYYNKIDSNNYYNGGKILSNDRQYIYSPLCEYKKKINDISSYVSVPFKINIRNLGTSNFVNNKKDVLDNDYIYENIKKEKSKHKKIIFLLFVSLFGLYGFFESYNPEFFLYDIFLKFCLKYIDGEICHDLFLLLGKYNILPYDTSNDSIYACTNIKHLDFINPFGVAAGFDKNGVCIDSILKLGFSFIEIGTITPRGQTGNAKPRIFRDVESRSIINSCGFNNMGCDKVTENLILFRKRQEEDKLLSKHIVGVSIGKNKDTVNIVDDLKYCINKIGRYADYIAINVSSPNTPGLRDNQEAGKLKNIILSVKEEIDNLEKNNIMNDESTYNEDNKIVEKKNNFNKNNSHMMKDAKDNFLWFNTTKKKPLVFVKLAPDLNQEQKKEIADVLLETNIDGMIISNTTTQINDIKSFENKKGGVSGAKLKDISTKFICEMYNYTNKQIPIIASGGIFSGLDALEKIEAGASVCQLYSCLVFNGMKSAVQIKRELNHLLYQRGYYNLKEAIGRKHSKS

| Structure (SMILES) | z-score [1] | z-score [2] | z-score [3] | z-score [4] | z-score [5] | z-score [6] | z-score [7] | z-score [8] | z-score [9] | z-score [10] | z-score [11] | z-score [12] | z-score [13] | composite z-score [14] | z-score [15] | z-score [16] | z-score [17] | z-score [18] | z-score [19] | composite z-score [20] |
| --- | --- | --- | --- | --- | --- | --- | --- | --- | --- | --- | --- | --- | --- | --- | --- | --- | --- | --- | --- | --- |
| CON=C(C)CCC(=O)OC[C@H]1O[C@H](C#Cc2ccccc2)C=C[C@@H]1Oc1ccc(C)cc1 | -0.631 | 0.0995 | -3.1 | -2.99 | -3.96 | -0.712 | -0.73 (inactive) | -0.5 | -0.373 | 0.216 (inactive) | -0.118 | -0.944 (inactive) | -0.642 (inactive) | 0.444 (inactive) | 0.298 (inactive) | 0.888 (inactive) | 0.556 (inactive) | -1.88 (inactive) | -0.549 | 0.289 |
| CC(=O)OC[C@H]1O[C@H](C#CCCc2ccccc2)C=C[C@@H]1OC(C)=O | 0.233 | 0.292 | -0.207 | -3.49 | -2.48 | -0.972 | -0.282 (inactive) | -0.353 | -1.11 | -0.182 (inactive) | -0.403 | -1.17 (inactive) | -0.841 (inactive) | -0.419 (inactive) | -0.0691 (inactive) | 0.702 (inactive) | 0.551 (inactive) | -0.406 (inactive) | -0.0728 | -0.105 |
| COC(=O)CC=C[C@@H](C)[C@@H](C=NOC(C)CN1CCCCc2nc(C)c(C)cc21)OC (stereo not given in full) | -0.165 | -0.213 | -0.0272 | -1.74 | -0.444 | -0.254 | -0.142 (inactive) | -0.497 | 0.444 | 0.0399 (inactive) | -0.264 | -0.927 (inactive) | 0.0144 (inactive) | 0.244 (inactive) | -0.0417 (inactive) | -0.46 (inactive) | 0.324 (inactive) | 0.257 (inactive) | -0.0511 | -0.459 |
| COC(OC)[C@@H](C)[C@H](OC)[C@@H](C)[C@H](OC)c1ccccc1 | 2.22 | 0.159 | 0.568 | -0.569 | 0.692 | 0.348 | -0.14 (inactive) | 0.404 | 1 | -0.996 (inactive) | -0.634 | -1.31 (inactive) | -2.8 (inactive) | -2.36 (inactive) | 0.912 (inactive) | -1.02 (inactive) | 0.366 (inactive) | -0.0254 (inactive) | -0.466 | -0.138 |
| O=C1C=C[C@@H](O)[C@@H]2[C@@H]3C(=O)N(C4CCCCC4)C(=O)[C@@H]3CC[C@@H]12 | -0.0763 | 0.351 | -0.602 | -1.88 | -2.19 | 1.23 | -0.58 (inactive) | -0.733 | -1.54 | 0.269 (inactive) | -0.295 | -1.28 (inactive) | -1.45 (inactive) | -0.168 (inactive) | -0.601 (inactive) | 0.246 (inactive) | -0.292 (inactive) | -0.191 (inactive) | -1.31 | -0.269 |
| O=C1C=C[C@@H](O)[C@@H]2[C@@H]3C(=O)N(Cc4ccc5c(c4)OCO5)C(=O)[C@@H]3CC[C@@H]12 | -0.0516 | 0.493 | 0.0311 | -0.186 | 0.0706 | -0.214 | -0.0146 (inactive) | 0.0398 | 0.652 | -0.701 (inactive) | -0.557 | 0.516 (inactive) | 0.966 (inactive) | 0.0627 (inactive) | 0.0122 (inactive) | -0.129 (inactive) | 0.207 (inactive) | -0.173 (inactive) | 0.422 | -0.0233 |
| C[C@H]1CC[C@H]2C(=O)O[C@H](CO)CN2[C@@H]1c1ccc(Br)cc1 | 0.889 | -0.214 | 0.547 | 0.349 | -0.73 | 0.0194 | -0.526 (inactive) | 0.301 | -0.434 | 0.581 (inactive) | 0.72 | -8.2 (active) | 0.678 (inactive) | 0.586 (inactive) | 0.441 (inactive) | -0.356 (inactive) | 0.342 (inactive) | -0.016 (inactive) | -0.817 | 0.0733 |
| COC(=O)[C@@H]1CC[C@H](C)[C@@H](c2ccc(Br)cc2)N1 | 0.23 | 0.309 | -0.183 | 0.125 | 0.0204 | -0.0948 | -0.644 (inactive) | -0.295 | 0.214 | -0.284 (inactive) | 0.138 | 0.86 (inactive) | 0.176 (inactive) | 0.496 (inactive) | 0.119 (inactive) | 1.27 (inactive) | 0.45 (inactive) | -0.836 (inactive) | 0.279 | 1.27 |
| C[C@@H]1CC[C@H]2C(=O)O[C@@H](CN=[N+]=[N-])CN2[C@H]1c1ccc(Br)cc1 | -3.8 | 0.254 | -4.54 | -3.04 | -4.07 | -2.08 | -0.62 (inactive) | -1.18 | -1.33 | -0.487 (inactive) | -0.607 | -3.55 (inactive) | -0.74 (inactive) | 5.24 (inactive) | -0.446 (inactive) | 4.32 (inactive) | 0.31 (inactive) | -1.66 (inactive) | -4.06 | -0.0421 |
| C[C@@H]1CC[C@@H](C(=O)O)N[C@H]1c1cccc(N2CCOCC2)c1 | 1.03 | -0.219 | 0.0881 | 0.401 | 1.07 | 1.66 | 0.631 (inactive) | -0.157 | -0.144 | 0.148 (inactive) | 0.764 | -1.62 (inactive) | 0.7 (inactive) | 0.18 (inactive) | 0.143 (inactive) | -0.206 (inactive) | 1.32 (inactive) | 1.13 (inactive) | 0.198 | 0.13 |
